Shown are actives, neighbours in structure and some others; about 1.2% of the full set was active somewhere.
PI4K2A inh – blocks human PI4K2A kinase activity; activity change, negative = inhibition, % at 76.9 µM; AID 1346378; purified PI4K2A, ADP-Glo luminescence, 1 h; stronger effect = lower value; Q9BTU6; 420,000 tested, 0.13% active; in the data active = activity change below about -50%; inconclusive = mostly about -30% to -49%
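In this quantitative HTS, ADP production by PI4K2A was quantified luminescently after 1 h at ambient temperature; 100 microM adenosine served as plate-quality control.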
Pin1 inh – blocks the human prolyl isomerase Pin1. Potency, µM (series often up to 115 µM), most hits filed as inhibitors. Q13526. AID 504891. 390,000 tested, 0.009% active. Pin1 FP peptide displacement, HiFluor488, 10 min; active = well fitted inhibition curve with a large enough effect in the polarisation, with a control signal flat, not every such curve was filed as active; inconclusive = small, poorly fitted or top-dose-only effect, or effect the other way, or a change in a side signal; inactive = no such curve, though single readings can be large or run the other way; the % refers to the polarisation
Target sequence (Q13526 whole entry, looked up): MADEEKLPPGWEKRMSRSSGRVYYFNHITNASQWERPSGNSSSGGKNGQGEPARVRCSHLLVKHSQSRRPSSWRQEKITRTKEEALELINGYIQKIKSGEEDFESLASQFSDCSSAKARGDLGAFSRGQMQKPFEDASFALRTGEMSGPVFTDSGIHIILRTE
RGS12 GoLoco inh-1 – RGS12 GoLoco-Gai1 interaction inhibition; P63096; 230,000 tested, 0.44% active; Gai1:RGS12 GoLoco peptide FP, rhodamine, 10 min; Potency, µM (series often up to 61.6 µM), actives largely listed as inhibitors; active = well fitted inhibition curve with a large enough effect, not every such curve was filed as active; inactive = no such curve, though single readings can be large or run the other way; also: nearly all actives have a fitted effect of over 30% in size
PI5P4K alpha inh – PI5P4K alpha (human) kinase inhibition; P48426; PI5P4Kalpha enzyme, ADP-Glo luminescence, 60 min; stronger effect = lower value; max response, %; 330,000 tested, 1.2% active; active = max response of -50% or lower; inconclusive = between -30% and -50%; inactive = -30% or higher; also: value at the top dose of about 77 µM
Target sequence (P48426 whole entry, looked up): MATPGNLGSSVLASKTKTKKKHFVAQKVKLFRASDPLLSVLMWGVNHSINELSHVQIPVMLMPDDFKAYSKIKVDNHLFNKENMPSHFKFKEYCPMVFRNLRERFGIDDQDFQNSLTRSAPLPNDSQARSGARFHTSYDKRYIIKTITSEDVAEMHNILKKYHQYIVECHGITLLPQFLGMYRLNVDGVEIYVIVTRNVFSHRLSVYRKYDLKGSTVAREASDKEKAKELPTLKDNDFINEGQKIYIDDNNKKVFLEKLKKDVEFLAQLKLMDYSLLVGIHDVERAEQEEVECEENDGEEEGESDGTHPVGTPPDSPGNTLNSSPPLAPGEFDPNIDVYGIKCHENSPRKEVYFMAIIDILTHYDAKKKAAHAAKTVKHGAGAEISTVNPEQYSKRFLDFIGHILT
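PI5P4Kalpha ADP-Glo assay; 5 microM ATP final; 60 min RT reaction; HEPES pH 7.4/EGTA/CHAPS, 5% DMSO; controls lacking substrate or enzyme; luminescent end-point.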
Tb PGK inh – blocks T. brucei phosphoglycerate kinase | Potency, µM (top dose mostly 57.5 µM), most hits filed as inhibitors | 380,000 tested, 0.043% active | PGK/GAPDH coupled, Kinase-Glo luminescence, 60 min | P07378; also: nearly all actives have a fitted effect of over 60% in size
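Recombinant glycosomal PGK reaction used 1,3-bisphosphoglycerate generated in-well by GAPDH (100nM final) in 100mM TEA pH 7.6, 5mM MgCl2, 0.01% Tween-20. After 60 minutes at room temperature, ATP was read by Kinase-Glo Plus luminescence end-point.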
KAT2A inh – GCN5L2 (KAT2A) acetyltransferase inhibition | 390,000 tested, 0.21% active | Potency, µM (titrated, usually from 58.9 µM), actives largely listed as inhibitors | GCN5L2 HAT assay, ThioGlo1 CoA-SH fluorescence | AID 504327
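GCN5L2 (20 nM) in 50mM HEPES pH 7.5, 0.1mM EDTA, 0.01% Tween-20 preincubated 15 min with compounds at room temperature. Reaction started with H3(1-25) 75uM, acetyl-CoA 70uM, ThioGlo1 50uM; CoA-thiol fluorescence (Ex340/Em540) read at 0 and 20 min.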
RGS12 GoLoco inh-2 – confirmation of human RGS12 GoLoco motif inhibitors | shares compounds with RGS12 GoLoco inh-1 | 110 tested, 50% active | Potency, µM (top dose mostly 57.1 µM), most hits filed as inhibitors | Gai1/rhodamine-RGS12 GoLoco peptide fluorescence polarization
Hits are given with their value; ! = not confirmed by another sample; [ ] = another dose, or the depositor's remark. Unless noted, calls follow the shape of the dose curve; as a rule, active = well fitted curve in the direction sought with a large enough effect; inconclusive = small, poorly fitted or top-dose-only effect, or another doubt; inactive = no such curve, though single readings can be large; an effect the other way counts as inactive or inconclusive.

Screening CCN(CC)c1ccc(NC(=O)CN2CCN(c3ccccc3OC)CC2)cc1 returned PI4K2A inh inactive, Pin1 inh inactive, Tb PGK inh inactive and KAT2A inh inactive.
`CCCCNc1ccc2c3c(cccc13)C(=O)N(CCCC)C2=O` gave PI4K2A inh inactive, Pin1 inh inconclusive, RGS12 GoLoco inh-1 14µM, PI5P4K alpha inh inactive, Tb PGK inh inactive, KAT2A inh inactive and RGS12 GoLoco inh-2 14µM.
For O=C(COc1ccc(Cl)cc1)N1CCN(Cc2ccc3c(c2)OCO3)CC1 the results were PI4K2A inh inactive, Pin1 inh inactive, RGS12 GoLoco inh-1 22µM!, PI5P4K alpha inh inactive, Tb PGK inh inactive, KAT2A inh inactive and RGS12 GoLoco inh-2 inactive[0.0121 µM].
Screening Cc1n(CC(O)COC2CCCCC2)c2ccccc2[n+]1C (stereo unspecified) returned PI4K2A inh inactive, Pin1 inh inactive, RGS12 GoLoco inh-1 7.1µM, PI5P4K alpha inh inactive, Tb PGK inh inactive, KAT2A inh inactive and RGS12 GoLoco inh-2 16µM.
`Cc1cc2nc3c(=O)n(C4CCCCC4)c(=O)[nH]c3nc2cc1N` gave PI4K2A inh inactive, RGS12 GoLoco inh-1 inactive, PI5P4K alpha inh inconclusive, Tb PGK inh inactive, KAT2A inh inactive and RGS12 GoLoco inh-2 inconclusive.
For CCN(CC)C(=O)CC(c1cc(OC)c(OC)c(OC)c1)c1c(OC)cc(OC)c2ccc(=O)oc12 (stereo unspecified) the results were PI4K2A inh inactive, Pin1 inh inactive, RGS12 GoLoco inh-1 inactive, PI5P4K alpha inh inactive, Tb PGK inh inactive and KAT2A inh inactive.
Screening O=C1CC(N2CCN(C3CCc4ccccc4C3)CC2)C(=O)N1c1ccccc1 (stereo unspecified) returned PI4K2A inh inactive, Pin1 inh inactive, PI5P4K alpha inh inactive and Tb PGK inh inactive.
CCC/C(O)=C1\C(=O)CCCC1=NCCc1c(C)[nH]c2ccccc12 was read as PI4K2A inh inactive, Pin1 inh inactive, RGS12 GoLoco inh-1 inactive, PI5P4K alpha inh inactive, Tb PGK inh inactive and KAT2A inh inactive.
Screening O=C1c2cccc3c(O)ccc(c23)C(=O)N1Cc1ccccc1 returned PI4K2A inh inactive, Pin1 inh inconclusive, RGS12 GoLoco inh-1 11µM, PI5P4K alpha inh -63, Tb PGK inh inactive, KAT2A inh inactive and RGS12 GoLoco inh-2 11µM.
`Cc1cc(C)c2c(=O)n(CC(=O)Nc3ccc(Cl)cc3)sc2n1` gave PI4K2A inh inactive, Pin1 inh inactive, RGS12 GoLoco inh-1 25µM, PI5P4K alpha inh -64, Tb PGK inh inactive, KAT2A inh inconclusive and RGS12 GoLoco inh-2 inconclusive.
CC(=O)C1(O)Cc2c(O)c3c(c(O)c2C(OC2CC(N)C(O)C(C)O2)C1)C(=O)c1c(O)cccc1C3=O (stereo unspecified) was read as KAT2A inh inactive.
`Cc1ccc(NC(=O)CSc2nnc(-c3ccc(S(=O)(=O)N4CCOCC4)cc3)n2C)cc1` gave PI4K2A inh inactive, Pin1 inh inactive, RGS12 GoLoco inh-1 inactive, Tb PGK inh inactive, KAT2A inh inactive and RGS12 GoLoco inh-2 inactive.
`COc1cccc2c1nc(C)c1cc(C)oc12` gave PI4K2A inh inactive, Pin1 inh inactive, RGS12 GoLoco inh-1 inactive, PI5P4K alpha inh inactive, Tb PGK inh inactive and KAT2A inh inactive.
Screening CCOc1ccc(NC(=O)Cn2sc3nc(C)cc(C)c3c2=O)cc1 returned PI4K2A inh inactive, Pin1 inh inactive, RGS12 GoLoco inh-1 16µM, PI5P4K alpha inh -71, Tb PGK inh inactive, KAT2A inh inconclusive and RGS12 GoLoco inh-2 inconclusive.
O=C1c2ccc3c4c(ccc(c24)C(=O)N1CCCCO)C(=O)N(CCCCO)C3=O was read as PI4K2A inh inactive, Pin1 inh inconclusive, RGS12 GoLoco inh-1 25µM, PI5P4K alpha inh inactive, Tb PGK inh inactive, KAT2A inh inactive and RGS12 GoLoco inh-2 11µM.
For CCOCc1cnc(C)nc1NCC(=O)c1c(C)n(C)c2ccc(OC)cc12 the results were PI4K2A inh inactive, Pin1 inh inactive, RGS12 GoLoco inh-1 5µM, PI5P4K alpha inh inactive, Tb PGK inh inactive, KAT2A inh inactive and RGS12 GoLoco inh-2 25µM.
`Cc1ccc(C)c(-n2ccnc2SCC(=O)O)c1` gave PI4K2A inh inactive, Pin1 inh inactive, RGS12 GoLoco inh-1 inactive, PI5P4K alpha inh inactive, Tb PGK inh inactive and KAT2A inh inactive[0.501 µM].
Screening Cc1cc(C)c2c(=O)n(CC(=O)Nc3cccc(F)c3)sc2n1 returned PI4K2A inh inactive, Pin1 inh inactive, RGS12 GoLoco inh-1 32µM, PI5P4K alpha inh -67, Tb PGK inh inactive, KAT2A inh inconclusive and RGS12 GoLoco inh-2 32µM.
`CCOc1ccc(N(CC(=O)N/N=C/c2ccc(OC(C)C)cc2)S(C)(=O)=O)cc1` gave PI4K2A inh inactive, Pin1 inh inactive, RGS12 GoLoco inh-1 10µM, PI5P4K alpha inh inactive, Tb PGK inh inactive, KAT2A inh inactive and RGS12 GoLoco inh-2 inactive[0.0121 µM].
`CC(=O)Nc1ccc(SCC(=O)c2cc(C)n(-c3ccccc3F)c2C)cc1` gave PI4K2A inh inactive, Pin1 inh inactive, RGS12 GoLoco inh-1 inactive, PI5P4K alpha inh inactive, Tb PGK inh inactive and KAT2A inh inactive.
`Cc1ccc(NC(=O)Cn2sc3nc(C)cc(C)c3c2=O)c(Cl)c1` gave PI4K2A inh inactive, Pin1 inh inactive, RGS12 GoLoco inh-1 18µM, PI5P4K alpha inh -72, Tb PGK inh inactive, KAT2A inh 28µM and RGS12 GoLoco inh-2 11µM.
Screening C[n+]1cc2c3c(ccc2c2ccc4cc5c(cc4c21)OCO5)OCO3 returned PI4K2A inh inactive, Pin1 inh inactive, RGS12 GoLoco inh-1 14µM!, KAT2A inh 16µM! and RGS12 GoLoco inh-2 25µM.
Cn1ncc(=S)[nH]c1=S was read as PI4K2A inh inactive, Pin1 inh inactive, PI5P4K alpha inh inactive and Tb PGK inh inactive.
CC1=C(C(=O)OCC(Br)(Br)Br)C(c2ccc(Br)cc2)NC(=O)N1CCCC(=O)O (stereo unspecified) was read as RGS12 GoLoco inh-1 inactive and KAT2A inh inactive.
COc1ccc(-n2c(CCc3ccccc3)nnc2SCC(=O)c2ccc(Cl)cc2)cc1 was read as PI4K2A inh inactive, Pin1 inh inactive, RGS12 GoLoco inh-1 inactive, PI5P4K alpha inh inactive, Tb PGK inh inactive and KAT2A inh inactive.
For CSc1ccc(NC(=O)Nc2cc(C)ccn2)cc1 the results were PI4K2A inh inactive, Pin1 inh inactive, RGS12 GoLoco inh-1 inactive[14.2 µM], PI5P4K alpha inh inactive, Tb PGK inh inactive and KAT2A inh inactive.
Screening CC(OC(=O)Cn1ccccc1=O)C(=O)Nc1cc(Cl)cc(Cl)c1 (stereo unspecified) returned PI4K2A inh inactive, Pin1 inh inactive, PI5P4K alpha inh inactive, Tb PGK inh inactive and KAT2A inh inactive.
Screening COc1ccccc1N1C(=O)C=C(Sc2nc(C)cc(C)n2)C1=O returned PI4K2A inh inactive, Pin1 inh inactive, RGS12 GoLoco inh-1 1.4µM, PI5P4K alpha inh -57, Tb PGK inh inactive, KAT2A inh inactive and RGS12 GoLoco inh-2 inconclusive.

Screening results as filed in PubChem BioAssay.
